# Measured values as given in the supplement of paper PMC9694430.
# Counter-ions that a name gives are not always drawn.
# Legend:
# Experiment in all cases: thermal shift delta Tm vs DMSO control; higher = stronger stabilization (binding)
# Settings in all cases: 12.5 µM; protein concentration 2 µM
# LOC_OS04G57630-cb004 = system: LOC_OS04G57630-cb004
# In short: (§1)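 The melting temperature shift given here is a triplicate mean, measured against protein that received only DMSO. Melting temperatures came from Boltzmann fits of differential scanning fluorimetry data on E. coli-expressed, purified rice kinase domain constructs. Each 19.5 μl well contained 2 μM kinase, 100 mM potassium phosphate pH 7.5, 150 mM NaCl, 10% glycerol, 5 × SYPRO Orange and compound in DMSO. Plates were scanned from 25°C to 95°C at 0.05°C/s.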
# LOC_OS05G07850-cb002 = system: LOC_OS05G07850-cb002
# In short: as §1
# LOC_OS05G16824-cb004 = system: LOC_OS05G16824-cb004
# In short: as §1
# LOC_OS05G28520-cb001 = system: LOC_OS05G28520-cb001
# In short: as §1
# LOC_OS05G30820-cb001 = system: LOC_OS05G30820-cb001
# In short: as §1
# LOC_OS05G43570-cb004 = system: LOC_OS05G43570-cb004
# In short: as §1
# LOC_OS06G16330-cb003 = system: LOC_OS06G16330-cb003
# LOC_OS06G16330-cb003, sequence (as listed by the source): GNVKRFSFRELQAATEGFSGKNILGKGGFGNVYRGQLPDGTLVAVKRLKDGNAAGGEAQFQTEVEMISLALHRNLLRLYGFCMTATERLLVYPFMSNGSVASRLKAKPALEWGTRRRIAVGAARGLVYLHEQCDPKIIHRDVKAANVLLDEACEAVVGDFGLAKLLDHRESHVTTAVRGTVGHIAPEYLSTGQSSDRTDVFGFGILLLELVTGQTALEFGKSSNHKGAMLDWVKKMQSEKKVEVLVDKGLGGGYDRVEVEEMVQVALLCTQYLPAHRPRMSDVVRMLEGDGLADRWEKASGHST
# In short: as §1
# LOC_OS06G22820-cb001 = system: T1, LOC_OS06G22820-cb001
# T1 sequence (whole entry): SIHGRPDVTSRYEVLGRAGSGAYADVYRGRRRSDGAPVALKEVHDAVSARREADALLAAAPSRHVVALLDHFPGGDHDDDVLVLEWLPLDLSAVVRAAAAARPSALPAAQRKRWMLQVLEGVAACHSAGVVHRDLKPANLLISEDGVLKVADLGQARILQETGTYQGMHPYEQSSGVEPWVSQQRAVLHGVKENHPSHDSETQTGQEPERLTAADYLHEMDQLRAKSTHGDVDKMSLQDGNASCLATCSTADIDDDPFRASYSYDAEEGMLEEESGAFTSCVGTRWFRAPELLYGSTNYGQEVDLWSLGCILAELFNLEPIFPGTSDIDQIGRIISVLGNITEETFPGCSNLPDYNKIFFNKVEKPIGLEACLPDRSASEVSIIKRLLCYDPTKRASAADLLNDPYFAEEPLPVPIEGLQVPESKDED
# In short: as §1
# LOC_OS07G06570-cb004 = system: LOC_OS07G06570-cb004
# In short: as §1
# LOC_OS07G07230-cb001 = system: LOC_OS07G07230-cb001
# In short: as §1
Compound,thermal shift delta Tm (LOC_OS04G57630-cb004) [°C],thermal shift delta Tm (LOC_OS05G07850-cb002) [°C],thermal shift delta Tm (LOC_OS05G16824-cb004) [°C],thermal shift delta Tm (LOC_OS05G28520-cb001) [°C],thermal shift delta Tm (LOC_OS05G30820-cb001) [°C],thermal shift delta Tm (LOC_OS05G43570-cb004) [°C],thermal shift delta Tm (LOC_OS06G16330-cb003) [°C],thermal shift delta Tm (LOC_OS06G22820-cb001) [°C],thermal shift delta Tm (LOC_OS07G06570-cb004) [°C],thermal shift delta Tm (LOC_OS07G07230-cb001) [°C]
Nc1cccc(-c2cc3c(Oc4cccc(O)c4)ncnc3[nH]2)c1,1.21,11.1,5.59,0.57,1.14,0.77,4.75,0.88,1.36,-0.21
CNc1nc(Nc2cnn([C@H]3CCN(C4COC4)C[C@@H]3F)c2Cl)ncc1C(F)(F)F,1.85,10.8,5.54,0.59,0.51,0.4,5.64,0.65,0.89,0.28
CC(=O)Nc1cccc(-n2c(=O)n(C3CC3)c(=O)c3c(Nc4ccc(I)cc4F)n(C)c(=O)c(C)c32)c1,0.23,0.88,-0.98,0.48,0.42,0.15,-0.52,0.44,0.26,-0.16
CCN1C(=O)CNc2ncc(-c3ccc(-c4nc[nH]n4)nc3C)nc21,-0.18,0.15,-3.58,0.29,0.42,-0.33,-0.44,0.23,0.95,0.66
CCc1nc(C(N)=O)c(Nc2ccc(N3CCC(N4CCN(C)CC4)CC3)c(OC)c2)nc1NC1CCOCC1 [Gilteritinib (ASP2215)],5.73,17.4,9.44,1.33,0.92,1.54,15.3,0.74,1.35,0.17
CC(C)Oc1ccc(-c2nn([C@@H](C)c3oc4ccc(F)cc4c(=O)c3-c3cccc(F)c3)c3ncnc(N)c23)cc1F,0.05,-1,-4.89,0.51,0.43,0.51,0.01,0.62,1.08,-0.07
CNC(=O)c1ccc(-c2cnc3ncc(Cc4ccc5ncccc5c4)n3n2)cc1F,0.55,0.67,-1.29,0.04,0.18,0.63,-2.08,0.46,1.26,0.89
Cc1ccc(C(=O)Nc2cccc(C(F)(F)F)c2)cc1Nc1nc(-c2cccnc2)nc2c1cnn2C,0.31,0.03,-1.61,0.44,0.9,1.18,1.09,0.98,1.07,0.06
CC(C)(C)S(=O)(=O)c1ccc2nccc(Nc3n[nH]c4ccc(F)cc34)c2c1,0.34,2.55,-0.25,-0.33,0.52,0.22,0.6,0.36,0.6,0.92
Oc1cc(O)cc(/C=C/c2ccc(O)c(O)c2)c1 [Piceatannol],0.71,2.79,-0.53,1.37,0.74,0.72,1.4,0.94,0.43,0.27
COc1ccc(Oc2cc(NCCC(F)(F)F)c3ncc(-c4ccc(C(=O)NC5CC5)c(C)c4)n3n2)c(F)c1F,0.38,2.11,-2.18,1.04,0.67,0.63,0.09,0.73,-0.39,1.65
"COc1cc(F)c(F)c(Nc2ccc(I)cc2F)c1NS(=O)(=O)C1(C[C@H](O)CO)CC1 [Refametinib (RDEA119, Bay 86-9766)]",0.29,0.16,-0.08,1.02,0.34,0.4,0.11,1.27,0.72,0.01
Clc1ccc(C2(c3ccc(-c4cn[nH]c4)cc3)CCNCC2)cc1,0.35,1.23,-0.22,0.22,0.51,1.87,0.19,0.61,1.01,0.03
C=C(C)[C@@H]1CC[C@]2(C)CC[C@]3(C)[C@H](CC[C@@H]4[C@@]5(C)CC[C@H](O)C(C)(C)[C@@H]5CC[C@]43C)[C@@H]12 [Lupeol],0.77,0.82,1.84,0.13,0.38,0.49,-2.09,0.12,1.26,0.62
CC(C)(C)c1cc(NC(=O)Nc2ccc(-c3cn4c(n3)sc3cc(OCCN5CCOCC5)ccc34)cc2)no1 [Quizartinib (AC220)],0.97,1.54,-1.62,0.28,0.82,0.27,0,0.73,1.04,0.45
CS(=O)(=O)N1CCc2c(-c3cnc(N)nc3)nc(N3CCOCC3)nc21,0.4,2.27,0.4,0.43,0.79,0.7,0.69,0.66,0.72,-0.05
CNC(=O)c1cc(Oc2ccc(NC(=O)Nc3ccc(Cl)c(C(F)(F)F)c3)cc2)ccn1 [Sorafenib Tosylate],1.2,9.63,1.35,1.33,0.5,1.5,1.91,2.15,1.66,0.6
CC(C)(C)NC(=O)c1cncn1C1CCN(c2ccc(-c3nnc(C(F)(F)F)o3)cn2)CC1,-0.11,0.05,0.92,-0.42,0.02,-0.06,-0.23,0.29,1.08,0.57
CNCc1ccc(-c2cc(-c3nc(-c4ccc(S(=O)(=O)C(C)C)cc4)cnc3N)on2)cc1,0.75,6.99,-0.05,0.89,0.64,0.33,0.7,0.87,1.23,0.32
C=CC(=O)Nc1cccc(Oc2nc(Nc3ccc(N4CCN(C)CC4)cc3)nc3ccsc23)c1,1.01,8.37,2.38,2.64,1.14,1.26,3.14,0.83,2.96,1.41
